Out of some 300,000 compounds screened, about 2,500 (0.83%) were called active. The list comes from a sample in which actives are over-represented; it also holds similar structures and randomly drawn compounds. A number with no mark means an inactive call.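 Rule for the calls: active = inhibition above the mean of all tested compounds plus 3 SD, set per screening campaign (cut at about 24% in these data); inactive = the rest.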
Test system: tRNA 2'-phosphotransferase TPT1 (Candida albicans SC5314)
Experiment: tRNA 2'-phosphotransferase blockers, C. albicans – biochemical, fluorescence polarization, primary screen (AID 1962);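 note: plate controls were DMSO alone for no effect and ferristatin control at 100 nM for full effect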
Details: recombinant caTPT1, FP RNA substrate dephosphorylation; at 5 µM; hits give high values

SMILES	inhibition
Cc1ccc(S(=O)(=O)N2CCN=C2SCc2c(F)cccc2Cl)cc1	-3.87%
COC(=O)c1c(C)oc(C)c1S(=O)(=O)Nc1ccc(C(C)C)cc1	-2.31%
CC1CCN(C(=O)c2ccc3c(c2)NC(=O)CN3)CC1	147% (active)
CCCCCCc1ccc(O)cc1O	2.21%
COc1cccc(-n2c(N)cc(=O)nc2SCC(=O)Nc2cc(C)on2)c1	-0.29%
Cc1ccc(CNC(=O)c2cc(-c3ccccc3C)n(CC3CC(c4cccc([N+](=O)[O-])c4)=NO3)n2)cc1 (stereo not given)	-1.39%
C#CCOCCOCCOCCNc1nc(N2CCN(C(=O)CCCCCCCCCCNC(=O)Cn3cc(CCCCCN)nn3)CC2)nc(N2CCN(C(=O)CCCCCCCCCCNC(=O)[C@H](CO)n3cc(CCCSC)nn3)CC2)n1	-0.6%
CCC(C)CN1CCC(CO)(Cc2ccccc2Cl)CC1 (stereo not given)	-0.69%
CCOC(=O)/C=c1\s/c(=C\c2ccc(C#N)cc2)c(=O)n1CC(=O)Nc1cccc(C)c1C	1.41%
Cc1cccc(N2CCN(C(=O)COCc3cc(-c4ccc5c(c4)OCO5)on3)CC2)c1C	-0.74%
CCOc1ccc(Oc2nc(C)cc(OC)n2)nn1	-1.74%
Cc1c(C(=O)OC(C)C)sc(NC(=O)c2cccnc2)c1C#N	31.6% (active)
CCOC(=O)[C@H]1[C@H]2COc3ccc(Cl)cc3[C@@H]2N2C(=O)c3cc(C)ccc3NC(=O)[C@@]12C	2.94%
CCOc1ccc(CNC(=O)C2CCCN(c3nnc(C)c4c(C)n(-c5ccccc5)nc34)C2)cc1 (stereo not given)	1.81%
Cc1ccc(Nc2nnc(SCC(=O)c3cc4ccccc4o3)s2)cc1C	9.66%
CCN(CC)c1ccc(/C=N/NC(=O)c2cnccn2)c(O)c1	1.75%
CN(C)c1ccc(/C=C2\NC(=S)N(Cc3ccccc3)C2=O)cc1	196% (active)
CC(=O)c1sc(N/N=C\c2ccc(C)cc2)nc1C	17.2%
CCN(CC)C(=O)C(=O)Nc1cccc(Br)c1	-2.63%
CN(C)c1ccc(/C=N\S(=O)(=O)c2ccccc2)cc1	0.48%
COC1(C2=NCCN2)COc2ccccc2O1 (stereo not given)	-5.32%
O=C(Nn1c(-c2ccccc2)nc2ccccc2c1=O)c1ccc([N+](=O)[O-])cc1	-2.22%
COc1cc(N2CCCC2)c(OC)cc1/C=C(/C#N)c1cccc(Br)c1	103% (active)

SMILES	inhibition
CC1CCCCC1NC(=O)CSc1nnc(-c2ccncc2)n1CCCN(C)C (stereo not given)	-2.27%
O=C(C1CCCO1)N1CCN(C(=S)NC2CC2)CC1 (stereo not given)	-3.35%
O=C(Nc1ccc([N+](=O)[O-])cc1)OCCc1ccccn1	0.72%
COc1ccc(-c2cc3nc(C)c(CCC(=O)NC(C)CCc4ccco4)c(C)n3n2)c(OC)c1 (stereo not given)	0.65%
Cc1cccn2c(=O)c(/C=C(\C#N)C(N)=O)c(N3CCCCCC3)nc12	-0.44%
O=C(Cc1nc2ccccc2[nH]c1=O)c1ccc(Cl)cc1	52.4% (active)
CCC(=O)N1c2ccc(S(=O)(=O)NCc3ccco3)cc2CC1C (stereo not given)	-4.88%
O=C(O)CCC(=O)NCc1ccc(C(=O)O)cc1	-6.54%
O=C1c2ccccc2NC(c2ccc(-c3cccc(Cl)c3)o2)N1O (stereo not given)	2.03%
CC(=O)Nc1ccc(/C=C/C(=O)c2ccccc2)cc1	15.6%
CCOC(=O)c1oc2c(CN3CCN(CCO)CC3)c(O)c(CC)cc2c(=O)c1-c1nc2ccccc2s1	-0.54%
Cc1ccc(C)c(C(=O)N2CCC(n3nccc3NC(=O)C3CC3)CC2)c1	1.61%
S=C(Nc1cccc(Br)c1)N1CCn2cccc2C1c1cccnc1 (stereo not given)	1.48%
COC(=O)c1ccc(/C=N/N2C(C)CCCC2C)cc1 (stereo not given)	0.75%
O=C(N/N=C/c1cccnc1)c1cc2ccccc2cc1O	-1.97%
CN(c1ccc(OCC(=O)OCC(=O)Nc2cccc([N+](=O)[O-])c2)cc1)S(=O)(=O)c1ccc(F)cc1	-1.05%
COc1ccccc1C1SCCN1C(=O)c1ccc([N+](=O)[O-])cc1 (stereo not given)	1.69%
NS(=O)(=O)c1ccc(CNC(=O)c2cnccn2)cc1	-3.97%
OCC[C@H]1C[C@H](O)[C@@H](O)[C@]2(Cc3ccccc3CO2)O1	1.4%
C#CCOCCOCCOCCNc1nc(N2CCN(C(=O)CCCCCCCCCCNC(=O)[C@H](CCCCN)n3cc(C)nn3)CC2)nc(N2CCN(C(=O)CCCCCCCCCCNC(=O)[C@H](CO)n3cc(CCCSC)nn3)CC2)n1	0.52%
CC(C(=O)Nc1ccc(F)c(F)c1F)N1CCCCCC1 (stereo not given)	-0.32%
COc1ccc(C2=NN(C(=O)c3cccnc3)C(c3ccccc3)C2)cc1 (stereo not given)	3.29%
CN1CCN(CCC(=O)N/N=C/C=C2\N(C)c3ccccc3C2(C)C)CC1	11.7%

SMILES	inhibition
CC[n+]1cc(C)ccc1/C=C/c1ccc(N(C)C)cc1	29.6% (active)
O=S(=O)(c1ccc(F)cc1)N1CCN(C(=S)NCc2ccco2)CC1	1.64%
CCCC1C(=O)N2C(N(C)C)=Nc3ccc(C)cc3N2C1=O (stereo not given)	2.58%
O=C(Nc1cc(-c2ccccc2)nn1-c1ccccc1F)c1ccc([N+](=O)[O-])cc1	1.59%
CCOC(=O)c1cc(NC(=O)c2ccc(Cl)cc2)c(=O)oc1-c1ccccc1	-4.37%
CCOc1ccc2c(=O)c(-c3ccc4c(c3)OCCCO4)c(C)oc2c1	2.18%
N#C/C(=C/c1ccc(N2CCCCC2)o1)C(=O)NCCc1c[nH]c2ccccc12	178% (active)
CCOCCn1[nH]c2ccccc2c1=O	-0.9%
Cc1ccc(N=C2NC(=O)/C(=C/C=C/c3ccco3)S2)cc1C	25.4% (active)
COc1ccc(OCCCn2cccc2/C=C2/C(=N)N3OC(C)=CC3=NC2=O)cc1	0.42%
CS(=O)(=O)C1=NN2C(=N)/C(=C\c3ccc(OCCOc4ccccc4)cc3)C(=O)N=C2S1	2.39%
Cc1cc(O)c(Sc2ccccc2)c(=O)o1	0.86%
CC(=O)Nc1ccc(S(=O)(=O)N(C)c2nc3ccccc3nc2Cl)cc1	-0.11%
Oc1ccc(N=Cc2c(O)ccc3ccccc23)cc1	78.9% (active)
CCOc1ccc(/C=C2\SC(=S)N(NC(=O)c3ccncc3)C2=O)cc1OC	33.7% (active)
Cc1cc(/C=C2/SC(=O)N(CC(=O)N3CCCC3)C2=O)ccc1N1CCOCC1	38.1% (active)
CCOc1nnc(C)c2c(C)n(-c3cccc(Cl)c3)nc12	24.6% (active)
CC(=O)n1c(C=Nc2ccccc2)c(O)c2ccccc21	37.8% (active)
Cc1ccc(Cc2nc(-c3cccc(C)c3)no2)cc1	1.83%
NC(=O)c1cc2ccccc2o/c1=N/NC(=O)c1cccc(F)c1	-1.51%
COc1cccc(OC)c1C(=O)Nc1ccc2c(c1)n(C)c(=O)n2C	-1.47%
COc1ccc(/C=C(/NC(=O)c2ccc(C)cc2)c2nc3ccccc3[nH]2)cc1OC	-0.67%
CC1=C(C(=O)OC2CCCCC2)C(c2ccccc2F)NC(=O)N1 (stereo not given)	1.28%

SMILES	inhibition
O=C(c1cc(-c2ccc(Cl)cc2)on1)N1CCN(c2ccccc2)CC1	-0.95%
CSc1ncccc1C(=O)Nc1nc2ccc(F)cc2s1	-0.86%
Cc1nc2ccccc2cc1C(=O)N/N=C/c1ccc([N+](=O)[O-])cc1	1.45%
O=C(N/N=C/c1ccc([N+](=O)[O-])cc1)c1c[nH]c2ccccc12	1.12%
CCOC(=O)Nc1ccc2c(c1)N(C(=O)CCCl)c1ccccc1[S@]2=O	1.44%
O=C1/C(=C\c2ccsc2)NC(=S)N1c1ccccc1	0.45%
Cc1cnc(C(=O)N2CCCC(C(=O)c3ccc(C(F)(F)F)cc3)C2)cn1 (stereo not given)	-2.98%
CCOC(=O)C1=C(C)Nc2sc(C(=O)c3ccc(Br)cc3)c(N)c2C1c1ccc(C(=O)OC)cc1 (stereo not given)	54.7% (active)
Fc1ccc(/C=N/Nc2nc(-c3cccnc3)nc3ccccc23)cc1	0.23%
CCN(CC)C(=O)CSC(Nc1cccc(F)c1)=C(C#N)C#N	62.4% (active)
CCCOc1ccc(Cn2c(O)cc(=O)[nH]c2=O)cc1	48.6% (active)
Nc1c(C(=O)c2cccs2)sc2nsc(SCCN3CCCCC3)c12	68.2% (active)
Cc1cc(/C=N/NC(=O)c2cccnc2)c(C)n1CC(C)C	-3.6%
O=C(c1c(F)cccc1Cl)N1CCN(c2ccccn2)CC1	0.41%
CCOC(=O)c1ccccc1CN1C(=O)c2ccccc2S1(=O)=O	-6.64%
Cc1ccc(Nc2ccc(C(N)=O)cc2[N+](=O)[O-])cc1	-0.98%
CCOc1ccc2nc(N(CCCN(C)C)C(=O)c3ccc(C(=O)c4ccccc4)cc3)sc2c1	-1.89%
CNc1nc2c(C)cccn2c(=O)c1C=Nc1ccc(OC)cc1	1.1%
COc1cc(/C=C2/SC(=S)N(Cc3ccccc3)C2=O)cc(OC)c1O	89.8% (active)
CO[C@@H]1[C@@H](OC(N)=O)[C@@H](O)C(Oc2ccc3c(O)c(NC(=O)c4ccc(O)c(CC=C(C)C)c4)c(=O)oc3c2C)OC1(C)C (stereo not given in full)	-0.98%
Cc1cc(/C=C2/C(=N)N3C(=NC2=O)SN=C3S(C)(=O)=O)c(C)n1-c1ccccc1	4.75%

Reference: PubChem BioAssay AID1962 (The Scripps Research Institute Molecular Screening Center, 2009)
